About 83,000 compounds went through this panel and 20% of them were active in at least one assay; those are over-represented in the sample as a whole.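 The test compound was applied at a single concentration to cells in 96-well plates for 48 hours, and percent growth was recorded.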 Unmarked numbers belong to inactive results. Active and inactive are the calls of the source. Rule for the calls: active = growth percent below 10; inactive = the rest.
Experiments:
Experiment in all cases: NCI-60 one-dose screen, 48 h (100 = growth as untreated, 0 = no growth, -100 = all killed)
Conditions in all cases: 10 µM
HCT-15 colon = tested on: HCT-15 colon
HT29 colon = tested on: HT29 colon
SNB-75 CNS = tested on: SNB-75 CNS
SNB-19 CNS = tested on: SNB-19 CNS
U251 CNS = tested on: U251 CNS
PC-3 prostate = tested on: PC-3 prostate
SK-MEL-5 melanoma = tested on: SK-MEL-5 melanoma
UACC-62 melanoma = tested on: UACC-62 melanoma
LOX IMVI melanoma = tested on: LOX IMVI melanoma
SK-MEL-28 melanoma = tested on: SK-MEL-28 melanoma

| SMILES | growth (HCT-15 colon) | growth (HT29 colon) | growth (SNB-75 CNS) | growth (SNB-19 CNS) | growth (U251 CNS) | growth (PC-3 prostate) | growth (SK-MEL-5 melanoma) | growth (UACC-62 melanoma) | growth (LOX IMVI melanoma) | growth (SK-MEL-28 melanoma) |
| --- | --- | --- | --- | --- | --- | --- | --- | --- | --- | --- |
| COc1ccc(/C=C/C(=O)c2ccc(N3CCN(C)CC3)cc2)c(C(F)(F)F)c1 | -68.5% (active) | -52% (active) | 97.7% | 54.5% | 5.33% (active) | 43.5% | 36.7% | -31.4% (active) | -86.4% (active) | 52% |
| N#Cc1ccc(NC(=O)CSc2ccc(-c3ccc(Br)cc3)nn2)cc1 | 72.7% | 84.1% | 76% | 64% | 87.7% | 58.6% | 4.86% (active) | 29.9% | 52.8% | 62.4% |
| N#Cc1ccc(-c2nn(-c3ccc(C(=O)O)cc3)cc2CNc2cc(Cl)cc(C(F)(F)F)c2)cc1 | 7.93% (active) | 18.8% | 31% | 20.9% | 18.5% | 14.1% | -64.1% (active) | -48.8% (active) | -24% (active) | 12.2% |
| CN1C(=O)/C(=C/c2nccs2)SC1=S | 68.8% | 99.4% | 66.4% | 90.5% | 90.7% | 109% | 96.6% | 79% | 62.7% | 95.8% |
| O=c1[nH][nH]c(Nc2ccccc2)c1N=Nc1ccc(F)cc1 | 70.1% | 107% | 59.4% | 95.3% | 99.9% | 95.5% | 96.6% | 92.1% | 102% | 108% |
| Clc1cccc(N/N=C/c2c[nH]c3ccccc23)n1 | 18.9% | 30.4% | 15.5% | 43.2% | 34.7% | 25.2% | 41.7% | 55.1% | 17.9% | 79.8% |
| CN(C(=O)c1ccc(C(C)(C)C)cc1)c1sc2c(c1C#N)CCC(=O)C2 | -68.6% (active) | 113% | 98% | 8.17% (active) | -22.7% (active) | 2.52% (active) | -69.7% (active) | -43.7% (active) | -71.5% (active) | 60.3% |
| COc1cc2c3c(n(CCCNCCO)c(=O)c2cc1OC)-c1nc2c(cc1C3=O)OCO2 | 48.5% | 5.98% (active) | 18.8% | 13.7% | 12.4% | 27.1% | 30.4% | 1.57% (active) | -90.8% (active) | 72.2% |
| O=C(CNc1nc(-c2ccccc2)cs1)Nc1ccccc1 | -70.6% (active) | -53.9% (active) | 29.2% | -68.4% (active) | -85.2% (active) | 12.3% | -99.5% (active) | -90.1% (active) | -90.1% (active) | -60.1% (active) |
| CC(=C(c1ccc(OCCN2CCCCCC2)cc1)c1ccc(OCCN2CCCCCC2)cc1)c1ccc(Cl)cc1 | -76% (active) | -94.8% (active) | -97.2% (active) | -99.2% (active) | -100% (active) | -83.3% (active) | -100% (active) | -98.3% (active) | -100% (active) | -98.5% (active) |
| Cc1ccn2c(C(=O)c3ccccc3)cc(-c3cc(-c4ccc(N(C)C)cc4)c(C#N)c(N)n3)c2c1 | 73.1% | 63.1% | 78.4% | 60.9% | 31.9% | 78.1% | 58.1% | 64.6% | 21.8% | 74.3% |
| N#Cc1c(-c2ccc(F)cc2)nc(SCc2ccc([N+](=O)[O-])cc2)nc1N1CCOCC1 | 72.8% | 86.6% | 7.62% (active) | 46% | 55.3% | 59.1% | 61.9% | 62.7% | 84.7% | 82.1% |
| Cc1cc(=O)oc2cc(OCCCCOc3ccc(/C=C/C(=O)Nc4ccc(F)c(Cl)c4)cc3)ccc12 | 97% | 111% | 116% | 93.4% | 95.1% | 99.6% | 85.2% | 92% | 97.6% | 93% |
| Cc1ccc(/C=C/C(=O)c2ccc(S(=O)(=O)NCCNc3nc(Nc4ccc(F)cc4)nc(N(C)C)n3)cc2)cc1 | -46.4% (active) | -55.6% (active) | 81.3% | 44.7% | -57.3% (active) | 12.3% | 29.4% | 32.5% | -100% (active) | 40.5% |
| O=C1Nc2ccc(Cl)cc2/C1=C/c1cccc(OCc2ccccc2)c1 | 22.3% | 30.7% | 73.9% | 44.2% | 3.61% (active) | 29.3% | 22.4% | 26.3% | 1.77% (active) | 46.9% |
| O=C1CCC(N2Cc3c(C#CCCCNC(=O)c4ccc(NC(=O)[C@@H]5NC6(CCCCC6)[C@@]6(C(=O)Nc7cc(Cl)ccc76)[C@H]5c5cccc(Cl)c5F)cc4)cccc3C2=O)C(=O)N1 (stereo not given in full) | 41.8% | 51.5% | 56.1% | 58.8% | 55.4% | 51.8% | 5.4% (active) | 17.3% | 27.5% | 62.2% |
| O=C1Nc2ccc(F)cc2/C1=C/c1cccc(OCc2ccccc2)c1 | 0.287% (active) | 20.6% | 66.2% | 23.9% | 6.3% (active) | 20.4% | -24.7% (active) | 16.5% | -79.5% (active) | 36.2% |
| COc1cc(/C=C/C(=O)c2ccc(F)cc2)ccc1Oc1nc(Nc2ccc(F)cc2)nc(N(C)C)n1 | 37.2% | 60.4% | 72.5% | 68.6% | 9.68% (active) | 63.9% | 40% | 51% | -56.3% (active) | 62% |
| CN1C(=O)N(C)C2SC(N/N=C/c3ccccc3F)=NC21 (stereo not given) | 28.2% | 28.2% | 91.1% | 63.4% | 51.2% | 81.5% | 57.9% | 26.8% | 50.2% | 69.2% |
| COc1ccc(C(C)=C(c2ccc(OCCCN(C)C)cc2)c2ccc(OCCCN(C)C)cc2)cc1 | -72.7% (active) | -94.3% (active) | -95.3% (active) | -97.4% (active) | -97.5% (active) | -82.3% (active) | -98.5% (active) | -96.6% (active) | -92.5% (active) | -97.9% (active) |
| CN1CCN(c2ccc(C(=O)/C=C/c3ccc(OC(F)F)cc3)cc2)CC1 | -49.1% (active) | 13.4% | 73.8% | 47.4% | -15.6% (active) | 25.5% | 52.9% | 44.6% | -100% (active) | 67.5% |
| CN1CCN(c2ccc(Nc3nc(NCCCNC(=O)C4CCCCC4)c4sccc4n3)cc2)CC1 | 2.76% (active) | -1.75% (active) | 62.9% | 77.3% | 17.1% | 50.6% | 22.3% | 48.5% | 10.2% | -81.3% (active) |
| O=C(c1ccc(Cl)cc1)C1[C@H](c2ccccc2Br)[C@@H](c2ccccc2)NC12C(=O)Nc1ccc(Cl)cc12 (stereo not given in full) | 8.84% (active) | -14.6% (active) | 36.5% | 33.6% | 6.14% (active) | 38.1% | 15.9% | 22% | -91% (active) | 55.4% |
| [2H]C([2H])([2H])Oc1ccc2ncc(C#Cc3cncc(C(=O)Nc4ccc(CN5CCN(C)CC5)c(C(F)(F)F)c4)c3)n2n1 | -87.7% (active) | -52.8% (active) | -66.4% (active) | -57.9% (active) | -31.4% (active) | -61.6% (active) | -96.1% (active) | -77.5% (active) | -68.4% (active) | -83.8% (active) |
| Cc1ccn2c(C(=O)c3ccc(Br)cc3)cc(-c3cc(-c4ccc(N(C)C)cc4)c(C#N)c(N)n3)c2c1 | 39.7% | 34.6% | 118% | 67.8% | 19.9% | 64.4% | 53.1% | 76.7% | 30.7% | 51.1% |
| Cc1cc(=O)oc2cc(OCCCCOc3ccc(/C=C/C(=O)Nc4ccccc4[N+](=O)[O-])cc3)ccc12 | 104% | 117% | 103% | 97.8% | 106% | 109% | 102% | 94.9% | 107% | 103% |

Reference: PubChem BioAssay (NCI)
